Paper PMC4336329 (PLoS ONE, 2015)
The whole screen tested about 310,000 compounds, of which about 14,000 (4.5%) showed an effect of 50% or more. Effects have a minus sign here. Many of the other results were omitted from the sample, so strong results are more common in it than they were.

Target: human ether-à-go-go-related gene (hERG) potassium channel (human, UniProt Q12809)
Experiment: primary screen, population patch clamp on CHO cells stably expressing hERG; higher = less effect of the substance
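Further: peak tail current of the secondary pulse compared with the same well before compound.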

Sequence of human ether-à-go-go-related gene (hERG) potassium channel (Q12809 whole entry, looked up): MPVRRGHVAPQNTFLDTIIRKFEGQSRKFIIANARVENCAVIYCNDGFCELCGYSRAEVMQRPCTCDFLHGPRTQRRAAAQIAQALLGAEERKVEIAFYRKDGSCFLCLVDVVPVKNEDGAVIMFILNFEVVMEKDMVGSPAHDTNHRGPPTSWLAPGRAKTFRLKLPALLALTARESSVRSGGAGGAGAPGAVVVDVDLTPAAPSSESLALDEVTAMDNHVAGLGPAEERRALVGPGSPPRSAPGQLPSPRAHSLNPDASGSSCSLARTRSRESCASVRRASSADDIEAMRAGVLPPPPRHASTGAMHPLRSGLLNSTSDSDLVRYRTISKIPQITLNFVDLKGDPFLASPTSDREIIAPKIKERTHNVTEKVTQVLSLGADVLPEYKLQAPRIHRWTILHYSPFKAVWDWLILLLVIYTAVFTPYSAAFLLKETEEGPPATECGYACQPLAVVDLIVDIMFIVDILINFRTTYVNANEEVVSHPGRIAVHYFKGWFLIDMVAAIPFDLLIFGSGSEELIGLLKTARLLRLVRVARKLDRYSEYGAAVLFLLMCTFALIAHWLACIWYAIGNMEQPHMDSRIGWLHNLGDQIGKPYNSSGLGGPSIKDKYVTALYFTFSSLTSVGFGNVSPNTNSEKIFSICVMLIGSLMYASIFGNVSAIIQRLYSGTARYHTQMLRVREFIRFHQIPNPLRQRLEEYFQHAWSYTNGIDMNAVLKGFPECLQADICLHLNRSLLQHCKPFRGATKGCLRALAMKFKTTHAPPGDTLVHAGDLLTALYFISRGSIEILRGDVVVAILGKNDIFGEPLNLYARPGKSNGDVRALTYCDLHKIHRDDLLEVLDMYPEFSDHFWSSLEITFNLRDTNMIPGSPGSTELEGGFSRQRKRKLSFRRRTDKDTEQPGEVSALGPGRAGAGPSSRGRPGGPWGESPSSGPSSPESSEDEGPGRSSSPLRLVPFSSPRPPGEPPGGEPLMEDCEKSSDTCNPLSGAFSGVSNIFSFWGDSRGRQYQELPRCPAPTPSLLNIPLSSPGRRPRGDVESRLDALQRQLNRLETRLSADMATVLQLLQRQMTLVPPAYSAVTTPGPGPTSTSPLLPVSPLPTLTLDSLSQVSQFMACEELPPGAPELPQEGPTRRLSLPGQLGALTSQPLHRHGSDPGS

First: Cc1ccc(S(=O)(=O)N(C(=N)N)c2nc(N(C)C)nc(N(C)C)n2)cc1
Second: COc1cc(/C(C)=N/NC(=O)CN2CCN(S(=O)(=O)c3ccc(C)cc3)CC2)ccc1O
The “hERG current change (%, negative = inhibition) at 10uM” value of the first is higher: 4.96% for the first, -11.6% for the second.

Compared with CN(C)P(=O)(NC(=O)c1cccn1C)N(C)C, CC(=O)Nc1ccn(-c2ccccc2)n1 is lower in “hERG current change (%, negative = inhibition) at 10uM” value: 47.3% for the first, 8.89% for the second.

Going from CC(=O)Nc1ccc(Nc2ncnc3c2cnn3-c2ccccc2)cc1 to O=C(Nc1ccn(-c2ccccc2)n1)c1ccc(Cl)cc1, the “hERG current change (%, negative = inhibition) at 10uM” value falls from 12.9% to -8.56%.

First: Cc1cc(C)nc(Nc2nc(-c3ccccc3)cs2)n1
Second: C=CCn1c(SCc2ccccc2)nc2scc(-c3ccc(C)o3)c2c1=O
The “hERG current change (%, negative = inhibition) at 10uM” value of the first is higher: 16.4% for the first, 8.76% for the second.

Going from O=C(NCCS(=O)c1ccc(Cl)cc1)c1cccc(Cl)c1 (stereo not shown) to Cc1cnc(C(=O)NCCc2ccc(Cl)cc2)cn1, the “hERG current change (%, negative = inhibition) at 10uM” value falls from -12.2% to -15.8%.

Going from Cc1ccc(C(C)C)c(OC(=O)/C=C/c2ccccc2)c1 to O=C(Nc1ccn(-c2ccccc2)n1)c1ccccc1Br, the “hERG current change (%, negative = inhibition) at 10uM” value falls from 9.52% to -66%.

First: Cn1cc(S(=O)(=O)N2CCCC2)cc1C(=O)N1CCN(c2ccccc2)CC1
Second: COc1ccc(-c2cc(C(=O)N3CCN(S(=O)(=O)c4ccccc4)CC3)[nH]n2)cc1
The “hERG current change (%, negative = inhibition) at 10uM” value of the first is lower: -35.8% for the first, 8.23% for the second.

First: CCc1ccc(NC2=NCCCS2)cc1
Second: CC1(C)CC(=O)C=C(Nc2ccc3c(c2)OCCO3)C1
The “hERG current change (%, negative = inhibition) at 10uM” value of the first is lower: -9.94% for the first, 17.7% for the second.

First: c1ccc2c3c([nH]c2c1)C1(CCNCC1)NCC3
Second: CC1CC(=O)C2=C(C1)Nc1ccccc1N=C2 (stereo not shown)
The “hERG current change (%, negative = inhibition) at 10uM” value of the first is lower: -6.06% for the first, -4.46% for the second.

Compared with CC(C)CNS(=O)(=O)c1ccc(CCC(=O)N2CCCC2)cc1, CC(C)CNS(=O)(=O)c1ccc(CCC(=O)N2CCN(c3ccc(F)cc3)CC2)cc1 is lower in “hERG current change (%, negative = inhibition) at 10uM” value: 24.4% for the first, -50.3% for the second.

First: CCCNS(=O)(=O)c1ccc(CCC(=O)N2CCN(c3ccc(F)cc3)CC2)cc1
Second: C/C(=N\NC(=O)CN1CCN(c2ccc(F)cc2)CC1)c1ccco1
The “hERG current change (%, negative = inhibition) at 10uM” value of the first is lower: -43.7% for the first, -30.3% for the second.

First: COc1cc2c3nnc(-c4ccccc4)c-3cn(Cc3ccc(F)cc3)c2cc1OC
Second: COc1cc2c3nnc(-c4ccc(F)cc4)c-3cn(Cc3ccccc3)c2cc1OC
The “hERG current change (%, negative = inhibition) at 10uM” value of the first is lower: -76.8% for the first, -37.1% for the second.

Compared with COc1cc2c3nnc(-c4ccc(F)cc4)c-3cn(Cc3cccc(F)c3)c2cc1OC, COc1cc2c3nnc(-c4ccc(F)cc4)c-3cn(Cc3ccc(F)cc3)c2cc1OC is lower in “hERG current change (%, negative = inhibition) at 10uM” value: 29.7% for the first, -28.5% for the second.

Compared with COc1ccc(Cn2cc3c(-c4ccc(F)cc4)nnc-3c3cc(OC)c(OC)cc32)cc1, COc1cc2c3nnc(-c4ccc(F)cc4)c-3cn(Cc3ccc(C)cc3)c2cc1OC is higher in “hERG current change (%, negative = inhibition) at 10uM” value: -88.2% for the first, 2.79% for the second.

First: COc1ccc(C(=O)O)nc1C
Second: COc1cc(C(=O)N2CCN(C(=O)c3ccccc3)CC2)cc(OC)c1OC
The “hERG current change (%, negative = inhibition) at 10uM” value of the first is lower: 5.78% for the first, 8.49% for the second.

Going from C/C(=N/NC(=O)CN1CCN(S(=O)(=O)c2ccc(Br)cc2)CC1)c1ccco1 to C/C(=N/NC(=O)CN1CCN(S(=O)(=O)c2ccc(C)cc2)CC1)c1ccco1, the “hERG current change (%, negative = inhibition) at 10uM” value rises from -68.9% to -53.7%.

Going from C/C(=N/NC(=O)CN1CCN(S(=O)(=O)c2ccc(C)cc2)CC1)c1cccc(O)c1 to C/C(=N/NC(=O)CN1CCN(Cc2ccccc2Cl)CC1)c1ccco1, the “hERG current change (%, negative = inhibition) at 10uM” value falls from -15% to -25.4%.

Going from COc1cc(NC2c3ncccc3C(=O)N2Cc2ccco2)cc(OC)c1 (stereo not shown) to COc1ccc(OC)c(C2=CC(=O)C[C@H](c3ccc4c(c3)OCO4)C2)c1, the “hERG current change (%, negative = inhibition) at 10uM” value falls from -0.0378% to -10.6%.

Going from CCOC(=O)N1CCN(C(=O)c2ccc(Cn3c(=S)[nH]c4ccc(Br)cc4c3=O)cc2)CC1 to O=C(c1cc(-c2ccc(Br)cc2)n[nH]1)N1CCN(C(=O)c2ccccc2Br)CC1, the “hERG current change (%, negative = inhibition) at 10uM” value falls from 13.3% to -32.4%.

First: CN(C)c1cccc(NC2=CC(=[N+]3CCOCC3)CC(C)(C)C2)c1.[I-]
Second: CN(C)NC1=CC(=[N+]2CCCC2)CC(C)(C)C1.[I-]
The “hERG current change (%, negative = inhibition) at 10uM” value of the first is lower: -65.6% for the first, 14.6% for the second.

Going from CCOc1ccc(NC(=O)NC(C)c2ccc3c(c2)OCO3)cc1 (stereo not shown) to COc1ccc(S(=O)(=O)N2CCN(C(=O)c3cc(-c4ccc(Br)cc4)n[nH]3)CC2)cc1OC, the “hERG current change (%, negative = inhibition) at 10uM” value falls from 21.3% to -13.5%.

First: CC1=NN(Cc2ccccc2)C(=O)C1
Second: CC1(C)CC(=O)C2=C(C1)Nc1ccccc1N=C2.Cl
The “hERG current change (%, negative = inhibition) at 10uM” value of the first is higher: -0.313% for the first, -8.52% for the second.

First: O=C1CC(c2ccc(F)cc2)CC2=C1C(c1ccc([N+](=O)[O-])o1)Nc1ccccc1N2 (stereo not shown)
Second: O=C1CC(c2ccc(F)cc2)CC2=C1C=Nc1ccccc1N2 (stereo not shown)
The “hERG current change (%, negative = inhibition) at 10uM” value of the first is higher: -47.3% for the first, -72.8% for the second.

First: O=C1CC(c2ccco2)CC2=C1C=Nc1ccccc1N2 (stereo not shown)
Second: O=C1CC(c2ccccc2)CC2=C1C=Nc1ccccc1N2 (stereo not shown)
The “hERG current change (%, negative = inhibition) at 10uM” value of the first is higher: -24.9% for the first, -61% for the second.

First: O=C(Nc1c[nH]c(=O)[nH]c1=O)c1ccc([N+](=O)[O-])cc1
Second: CCOC(=O)c1[nH]c(C)c(C(=O)OCC(=O)N2c3ccccc3CC2C)c1C (stereo not shown)
The “hERG current change (%, negative = inhibition) at 10uM” value of the first is higher: 10% for the first, -0.0968% for the second.

First: COc1cc(C)c(Br)cc1S(=O)(=O)NCCCN1CCOCC1
Second: COc1cc(C(=O)N2CCN(C(=O)c3cc(-c4ccc(Br)cc4)n[nH]3)CC2)cc(OC)c1OC
The “hERG current change (%, negative = inhibition) at 10uM” value of the first is higher: 9.66% for the first, -73.3% for the second.

Going from COc1cc(C(=O)N2CCN(C(=O)c3cc(-c4ccccc4)n[nH]3)CC2)cc(OC)c1OC to Cc1nc2sc3c(c2c2nnc(SCC(=O)NCc4ccco4)n12)CCCC3, the “hERG current change (%, negative = inhibition) at 10uM” value rises from -77.6% to -28.2%.

With Cc1nnc(SCc2nnc(-c3ccccc3Br)o2)n1-c1ccccc1 the “hERG current change (%, negative = inhibition) at 10uM” value was -14.6%.
